# Values joined by “and” are separate entries in the source; they are usually repeats but may differ in a detail not shown here. Equal values may be shown once. Inconclusive results are not listed. Where a call stands in place of a potency, no number is given. The source holds several records for some structures; these can differ, active in one and inactive in another. Active and inactive are the calls of the source. Calls follow the shape of the dose curve; as a rule, active = well fitted cell-killing curve with a large enough effect in the repeat runs; inconclusive = weak or mixed curves, or effect the other way; inactive = flat fitted curve, though single readings scatter.
# Assay: Nuclear factor erythroid 2-related factor 2/antioxidant responsive element (Nrf2/ARE) small molecule agonists: qHTS cell viability counter screen in human keratinocytes (AID 1919968); also: nearly all actives have a fitted effect of over 55% in size
# Conditions: KeratinoSens HaCaT ARE cells viability, CellTiter-Fluor, 24 h; series mostly up to 92.4 µM
# Text: U.S. Tox21 Program National Center for Advancing Translational Sciences [NCATS] Division of Preclinical Innovation [DPI] U.S. Environmental Protection Agency [EPA] National Institutes of Environmental Health Sciences [NIEHS] National Toxicology Program [NTP] U.S. Food and Drug Administration [FDA] Tox21 Assay Overview: Oxidative stress has been implicated in the pathogenesis of a variety of diseases ranging from cancer to neurodegeneration. The antioxidant response element (ARE) signaling pathway plays an important role in the amelioration of oxidative stress. The KeratinoSens (Givaudan, Switzerland) is an in vitro test method which quantifies luciferase induction as a measure of activation of Keap1-Nrf2-antioxidationt/electrophile response element (ARE) dependant pathway in HaCaT human keratinocytes stably transfected with a selectable plasmid. The KeratinoSens assay is a cell-based assay with a reporter cell line to detect potential skin sensitizers by their ability to induce the Nrf2/ARE-response. The activation of the report gene under culture conditions can be detected by ONE-Glo Luciferase Assay System (Promega, Madison, WI). This cell line has been used to screen the Tox21 10K compound library to identify agonists that induce oxidative stress. The cytotoxicity of the Tox21 compound library against the KS-ARE cell line was tested in parallel by measuring the cell viability using CellTiter- Fluor assay system (Promega, Madison, WI) in the same wells.
# Tox21 Assay Protocol Summary: HaCaT derived cell line KeratinoSens were dispensed at 1,500 cells/5uL/well in 1536-well white wall/solid bottom plates using a Multidrop Combi (ThermoFisher Scientific, Waltham, MA) dispenser. After the assay plates were incubated at 37 C/5% CO2 for 5 h, 23 nL of compounds dissolved in DMSO, positive controls or DMSO only was transferred to the assay plate by a pintool workstation (Kalypsys, San Diego, CA). The plates were incubated at 37 C/5% CO2 for 23 h, followed by addition of 1uL/well of CellTiter-Fluor reagent into the assay plates using a Flying Reagent Dispenser (Aurora Discovery, San Diego, CA) for cell viability readout that measures cytotoxicity. After 1 h incubation at 37 C/5% CO2 the fluorescence intensity was measured using a ViewLux (PerkinElmer, Shelton, CT) plate reader.
# Potency is read from the fitted curve at half-maximal effect.
row,SMILES,Potency
1,CCCCCCCCCCn1cc[n+](C)c1,inactive and 61.4 µM (active) and 30.6 µM (active)
2,CCc1cnc(C2=NC(C)(C(C)C)C(=O)N2)c(C(=O)O)c1 (stereo not given),inactive
3,Clc1ccc(C(Cl)(Cl)Cl)c(Cl)c1,inactive
4,Oc1cc(Cl)c(Cl)cc1Cl,inactive
5,CCn1cc[n+](C)c1C,inactive
6,CCCCCCCCCCOC(=O)c1ccccc1C(=O)OCCCCCCCCCC,inactive
7,C1CC2OC2CC1C1CO1 (stereo not given),inactive
8,O=S(=O)(Cl)Cl,inactive
9,OCC(Br)CBr (stereo not given),inactive
10,CCN(CCO)CCO,inactive
11,O=NN1CCCCCCC1,inactive
12,NN=C(N)N,inactive
13,Cc1coc2c1CCC(C)C2 (stereo not given),inactive
14,CSc1nnc(C(C)(C)C)c(=O)n1N,inactive
15,O=C(O)C(Cl)(Cl)Cl,inactive
16,Fc1cc(Br)ccc1CBr,inactive
17,CCC(=O)OC1(c2ccccc2)CCN(C)CC1,inactive
18,O=C(O)CC(O)(CC(=O)O)C(=O)O,inactive
19,COC(=O)[C@@H](N)CCCN/C(N)=N/[N+](=O)[O-],inactive
20,CCOC(=O)Nc1cccc(OC(=O)Nc2ccccc2)c1,inactive

row,SMILES,Potency
1,O=P(O)(O)CCCl,inactive
2,C#CCOC(=O)/C=C(C)/C=C/CC(C)CCCC(C)C (stereo not given),inactive
3,OC(c1ccc(Cl)cc1)(c1cncnc1)c1ccccc1Cl (stereo not given),inactive
4,COCCC#N,inactive
5,Nc1ccccc1C(=O)O,inactive
6,COc1cc(OC)nc(Sc2cccc(Cl)c2C(=O)O)n1,inactive
7,OCC1CO1 (stereo not given),inactive
8,CCN,inactive
9,CC(C)(Cl)Cl,inactive
10,Nc1cccc(Cl)c1,inactive
11,CCCC[n+]1cccc(C)c1,inactive
12,CCCCCCCCn1cc[n+](C)c1,inactive
13,CC(C)OC(=O)Cc1ccccc1,inactive
14,N#Cc1cccnc1,inactive
15,C#C[C@]1(O)CC[C@H]2[C@@H]3CCC4=CC(=O)CC[C@]4(C)[C@H]3CC[C@@]21C,inactive
16,O=C(O)Cc1ccccc1,inactive
17,O=C(Cl)OCCOCCOC(=O)Cl,inactive
18,CN(C)C(=S)S,9.89 µM (active) and 607 nM (active) and 27.3 µM (active)
19,Oc1ccccc1-c1ccccc1,inactive
20,COC(=O)c1ccc(CBr)cc1,inactive

# — PubChem BioAssay (Tox21)
